Data from PubChem BioAssay (EPA / NIEHS).
Inconclusive results are not listed. The source made the active and inactive calls. Rule for the calls, unless noted: active = hit-call score of the fitted dose curve at least 0.9, where 1 is the maximum; inconclusive = response in the unintended direction; inactive = score below 0.9.

Experiments:
[1] = TOX21_p53_BLA_p2_viability: Viability Assessment in the Tox21 HCT-116 p53 Agonism Beta-lactamase Assay, Phase 2 (AID 2283591);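 note: compound exposure lasted 16 h at 37 °C; actives lower the ATP signal meaning cytotoxicity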
Summary of the method: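 HCT116 p53-bla cells, 4000/well, dosed after 5 h plating (217-fold dilution of DMSO stocks) and incubated 16 h at 37C. Viability taken as cellular ATP by CellTiter-Glo luminescence after 30 min RT; signal loss marks cytotoxicity.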

[2] = biological target: Cellular tumor antigen p53 (Homo sapiens) (UniProt P04637); assay: TOX21_p53_BLA_p2_ratio: Tox21 HCT-116 p53 Agonism Beta-lactamase Assay, Ratio, Phase 2 (AID 2283592)
Cellular tumor antigen p53 (Homo sapiens), sequence (P04637 whole entry, looked up): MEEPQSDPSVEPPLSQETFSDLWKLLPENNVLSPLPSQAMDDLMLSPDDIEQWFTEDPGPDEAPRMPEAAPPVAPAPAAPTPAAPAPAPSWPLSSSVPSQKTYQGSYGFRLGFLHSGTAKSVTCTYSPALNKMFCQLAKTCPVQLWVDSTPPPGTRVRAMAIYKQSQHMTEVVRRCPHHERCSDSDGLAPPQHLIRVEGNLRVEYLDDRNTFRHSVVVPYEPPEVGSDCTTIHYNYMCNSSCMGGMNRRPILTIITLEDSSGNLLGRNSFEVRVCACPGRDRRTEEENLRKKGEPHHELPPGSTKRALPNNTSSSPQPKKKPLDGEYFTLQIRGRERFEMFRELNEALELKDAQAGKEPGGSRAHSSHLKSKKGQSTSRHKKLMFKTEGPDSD
Summary of the method: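 In this cell-based reporter format, HCT116 cells were dosed with chemicals delivered from DMSO by 217-fold dilution and incubated 16 h at 37C. Emission at 460 and 530 nm after 2 h CCF4-AM loading provided the ratio, fitted upward versus DMSO.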

[3] = TOX21_p53_BLA_p3_viability: Viability Assessment in the Tox21 HCT-116 p53 Agonism Beta-lactamase Assay, Phase 3 (AID 2283593);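 note: cells exposed to compound for 16 h before reading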
Summary of the method: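 HCT116 cells, 4000/well, dosed 5 h after plating by pin transfer (217-fold dilution from DMSO stock) and incubated 16 h at 37C, 5% CO2. Viability read as ATP luminescence with CellTiter-Glo after 30 min at room temperature.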

[4] = TOX21_p53_BLA_p4_viability: Viability Assessment in the Tox21 HCT-116 p53 Agonism Beta-lactamase Assay, Phase 4 (AID 2283597);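 note: hits lower the luminescence signal meaning cytotoxicity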
Summary of the method: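 We seeded HCT116 p53 reporter cells at 4000/well and waited 5 h. We then added compounds in DMSO at a 217-fold dilution and incubated for 16 h. Viability was read as CellTiter-Glo luminescence after 30 min at RT.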

[5] = TOX21_p53_BLA_p5_viability: Viability Assessment in the Tox21 HCT-116 p53 Agonism Beta-lactamase Assay, Phase 5 (AID 2283600)
Summary of the method: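 Compounds, pinned from DMSO at 217-fold dilution, were left on the cells for 16 h. The viability endpoint was ATP content measured by CellTiter-Glo luminescence, where falling signal reflects cytotoxicity.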

[6] = biological target: Cellular tumor antigen p53 (Homo sapiens) (UniProt P04637); assay: TOX21_p53_BLA_p4_ratio: Tox21 HCT-116 p53 Agonism Beta-lactamase Assay, Ratio, Phase 4 (AID 2283601)
Summary of the method: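 HCT-116 p53 beta-lactamase reporter cells (4000/well) preincubated 5 h, then compound (217-fold dilution of DMSO stock) for 16 h at 37C. CCF4-AM substrate added 2 h at room temperature; 460/530 nm emission ratio fitted upward versus DMSO.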

[7] = ACEA_ER_AUC_viability: ACEA Biosciences xCELLigence Real-Time Cell Analysis on Estrogen Receptor Agonism for Viability (AID 2283782);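 note: continuous compound exposure with impedance area under curve over 80 h; hit means loss of impedance signal meaning reduced cell growth or viability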
Summary of the method: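 T47D cells preconditioned in phenol red-free RPMI with charcoal-stripped FBS, then dosed with 8-point 1:4 series from 100 uM (up to 0.5% DMSO). Impedance monitored up to ~80 h; area-under-curve loss versus DMSO taken as viability.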

[8] = CCTE_Harrill_HTTr_Viability_MCF7: CCTE's 6-hour Cell Viability Assessment for the High-Throughput Transcriptomics (HTTr) Platform, in MCF-7 cells cultured in DMEM + 10% fetal bovine serum, Harrill Lab (AID 2284010; active = hit-call score of the fitted dose curve at least 0.9, where 1 is the maximum; inactive = score below 0.9)
Summary of the method: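 Cells were dosed with chemicals in an eight-point dilution series, imaged 6 hours later for propidium iodide uptake, and the endpoint was analyzed by bidirectional fitting against DMSO as negative control.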

[9] = CCTE_Harrill_HTTr_Apoptosis_MCF7: CCTE's 6-hour Apoptosis Assessment for the High-Throughput Transcriptomics (HTTr) Platform, in MCF-7 cells cultured in DMEM + 10% fetal bovine serum, Harrill Lab (AID 2284011; active = hit-call score of the fitted dose curve at least 0.9, where 1 is the maximum; inactive = score below 0.9)
Summary of the method: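 Read-out: CellEvent Caspase 3/7 Green signal by high content imaging, gain-of-signal indicating apoptosis. MCF-7 cells, DMEM + 10% FBS, eight-point dilution series, 6 h exposure. Curves fitted bidirectionally relative to DMSO negative control.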

[10] = biological target: Cellular tumor antigen p53 (Homo sapiens) (UniProt P04637); assay: TOX21_p53_BLA_p5_ratio: Tox21 HCT-116 p53 Agonism Beta-lactamase Assay, Ratio, Phase 5 (AID 2283599)
Summary of the method: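 HCT-116 p53-bla cells (4000/well) plated 5 h, dosed with compound (217-fold DMSO dilution) for 16 h at 37 C; CCF4-AM substrate 2 h at room temperature. Activity is the 460/530 nm emission ratio (405 nm excitation), fitted in gain-of-signal direction versus DMSO.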

Measured: outcome

O=C(O)CCCc1c[nH]c2ccccc12
not listed: [10]
inactive: all other assays above

O=C(O)CSCC(=O)NC1CCSC1=O (centres undefined)
inactive: [1] | [2] | [3] | [10]

Cc1cc(C)c(NC(=O)CN(CC(=O)O)CC(=O)O)c(C)c1Br
inactive: [1] | [2] | [3] | [10] | [5] | [6]

CCN(CC)S(=O)(=O)c1ccc(C(=O)O)cc1
inactive: [1] | [2] | [3] | [10]

Cc1cc(-c2ccccc2)nnc1NCCN1CCOCC1
inactive: [1] | [2] | [3] | [10]

O=C(CO)[C@@H](O)[C@H](O)[C@H](O)CO
inactive: [1] | [2] | [3] | [4] | [6]

COC(=O)[C@H]1[C@H]2C[C@H]3c4[nH]c5ccccc5c4CCN3C[C@H]2CC[C@@H]1O
inactive: [1] | [2] | [3] | [10]

CCN1CCN(c2cc3c(cc2F)c(=O)c(C(=O)O)cn3C2CC2)CC1
inactive: [1] | [2] | [3] | [10] | [5]

CCN1CCN(c2cc(-c3ccc(F)cc3)c3c(n2)CCCCCC3)CC1
inactive: [1] | [2] | [3] | [4] | [5] | [6]

C=C(C)C(=O)OCCNC(C)(C)C
inactive: [1] | [2] | [3] | [4] | [5] | [7]

CCC(=O)OCC(=O)[C@@]1(OC(=O)CC)[C@H](C)C[C@H]2[C@H]3[C@H]([C@@H](O)C[C@@]21C)[C@@]1(C)C=CC(=O)C=C1C[C@H]3Cl
inactive: [1] | [2] | [3] | [10] | [5] | [6]

Nc1ccc2ccccc2c1S(=O)(=O)O
inactive: [1] | [2] | [3] | [10] | [5]

COC(=O)C1CC(=O)C(C(=O)OC)CC1=O (centres undefined)
inactive: [1] | [2] | [3] | [4] | [6]

NC(=O)COCCN1CCN(C(c2ccccc2)c2ccc(Cl)cc2)CC1 (centres undefined)
inactive: [1] | [2] | [3] | [4] | [6]

O=C(O[C@H]1CN2CCC1CC2)N1CCc2ccccc2[C@@H]1c1ccccc1
inactive: [1] | [2] | [3] | [4] | [6]

C[Si](C)(C)C
inactive: [1] | [2] | [3] | [10] | [6]

OCC(CBr)(CBr)CBr
inactive: [1] | [2] | [3] | [4] | [6]
